TcdB GH inh: inhibitors of Clostridioides difficile toxin B glycohydrolase; TcdB glycohydrolase enzymatic assay, plate reader; P18177; inhibition, % at 9.99 µM; 0.24% of 350,000 active; in the data active = inhibition above about 10%
VHR inh abs: inhibitors of human VHR1 phosphatase (DUSP3). P51452. recombinant VHR phosphatase, pNPP absorbance. inhibition, % at 13.3 µM. 0.52% of 290,000 active; in the data active = inhibition above about 50%
Target sequence (P51452 whole entry, looked up): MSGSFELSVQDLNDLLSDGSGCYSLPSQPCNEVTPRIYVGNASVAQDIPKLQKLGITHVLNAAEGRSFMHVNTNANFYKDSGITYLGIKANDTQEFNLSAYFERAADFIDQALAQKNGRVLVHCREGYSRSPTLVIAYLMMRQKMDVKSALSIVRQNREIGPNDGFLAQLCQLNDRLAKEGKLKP
BH1578 lux ind: quorum light induction in luxS cqsA deficient V. cholerae. activation, % at 18.7 µM. 0.16% of 350,000 active. V. cholerae BH1578 lux reporter, luminescence, 6 h; in the data active = activation mostly above about 9.7%, no sharp cut-off
BioA inh: BioA (M. tuberculosis) enzyme inhibition; purified M. tuberculosis BioA enzyme, plate reader; inhibition, % at 9.99 µM; 0.096% of 360,000 active; in the data active = inhibition above about 40%
PfHsp40 rescue: compounds rescuing yeast from Plasmodium falciparum HSP40 toxicity | S. cerevisiae expressing PfHsp40, growth rescue, ATP luminescence | growth rescue, % at 12.5 µM | 0.68% of 340,000 active; in the data active = growth rescue above about 28%, passing the limit was not always enough;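 note: yeast W303a lacking pdr1 and pdr3 grown in galactose medium; growth measured after three days at 30 °C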
Yp Topo-I inh: blocks Yersinia pestis topoisomerase I activity; Y. pestis Topo-I cleavage product accumulation, plate reader; activity, % at 10 µM; 0.064% of 360,000 active; in the data active = activity above about 50%, passing the limit was not always enough
A number is an active result; i = inactive; nt = no result given. Sampled rows, rich in hits. Any-hit rate of the full collection: about 1.2%.

SMILES	TcdB GH inh	VHR inh abs	BH1578 lux ind	BioA inh	PfHsp40 rescue	Yp Topo-I inh
O=[N+]([O-])c1ccc(Oc2ccc(S(=O)(=O)Nc3ccccc3)cc2)cc1	nt	i	i	nt	388	i
Cc1ccc(C(=O)NC2CC3CCCC(C2)N3Cc2ccccc2)cc1 (stereo not drawn)	i	52.8	i	i	i	i
CC(C)N1CCN(c2ccc(OCC3COC(Cn4cncn4)(c4ccc(Cl)cc4Cl)O3)cc2)CC1 (stereo not drawn)	i	nt	i	nt	226	i
CCC(C)NC(=O)CCC(=O)OC1O[C@H]2OC3(C)CC[C@H]4[C@H](C)CCC(C1C)C24OO3 (stereo partly drawn)	i	i	i	i	101	i
CN(C)C(=O)C[C@@H]1CC[C@H]2[C@@H](COC[C@@H](O)CN2CC2CCOCC2)O1	i	nt	nt	i	nt	nt
Cc1ccc(-n2nnnc2SCC(=O)N2CCc3ccccc3C2)c(C)c1	nt	i	i	i	70.6	i
Oc1c(Cl)c(Cl)c(Cl)c(Cl)c1Cl	i	nt	i	i	298	i
Cc1ccc(C(=O)NC(=S)NNC(=O)CC#N)cc1	12	i	i	nt	i	i
C/C(=N\NC(=O)COc1ccccc1-c1ccccc1)c1cccnc1	i	i	i	nt	i	i
COc1ccc(CN(C)C[C@H]2Oc3ccc(NC(=O)NC(C)C)cc3CC(=O)N([C@@H](C)CO)C[C@@H]2C)cc1	i	nt	nt	i	nt	nt
CCN(CCO)C(=O)c1ccc2oc(Cc3ccc(Cl)cc3)nc2c1	i	i	i	i	i	i
CCN(Cc1ccccc1)C(=O)c1oc2ccc(C)cc2c1C	i	i	i	i	i	53
CC=Cc1ccc2n(c1=O)C[C@H]1[C@H](CO)[C@@H](C(=O)NCc3ccc(F)cc3)[C@@H]2N1C (mixture of isomers)	i	nt	nt	i	nt	nt
CC1=CCC(C(=O)O)C(C(=O)Nc2cccnc2)C1 (stereo not drawn)	i	i	nt	nt	i	i
COc1ccc(NC(=O)NNC(=O)c2ccc(-c3ccccc3)cc2)c(OC)c1	i	i	i	i	i	i
COc1ccc(OCC(=O)Nc2ccc(N3CCOCC3)c(Cl)c2)cc1	nt	i	i	i	i	i
C[C@H]1CN([C@@H](C)CO)S(=O)(=O)c2ccc(Br)cc2O[C@H]1CN(C)Cc1cncnc1	i	nt	nt	i	nt	nt
O=c1c2ccccc2nc(COc2ccccc2)n1/N=C/c1ccc(O)cc1O	i	i	i	nt	52.3	i
C[C@@H]1CN([C@@H](C)CO)S(=O)(=O)c2ccc(Br)cc2O[C@@H]1CN(C)C(=O)CC1CC1	i	nt	nt	i	nt	nt
CN(C)CCCNC(=S)N(CCCO)Cc1cc2cc3c(cc2[nH]c1=O)OCO3	i	i	i	i	i	i
Cc1cc2oc(=O)cc(CN3CCOCC3)c2cc1Cl	i	54	i	i	i	i
O=C(Nc1cccc(F)c1)c1sc(Cl)nc1-c1ccccc1	i	i	i	i	i	i
Cc1ccnc(NC(c2ccsc2)c2ccc3ccc(C)nc3c2O)c1 (stereo not drawn)	i	i	i	i	249.6	i
Cc1cccc(OCC(=O)Nc2cc(NC(=O)COc3cccc(C)c3)cc(C(=O)O)c2)c1	i	i	i	i	i	i
CC1=C(C(=O)OC2CCCC2)C(c2coc3ccccc3c2=O)C2=C(CC(C)(C)CC2=O)N1 (stereo not drawn)	i	i	i	i	93	i
SMILES	TcdB GH inh	VHR inh abs	BH1578 lux ind	BioA inh	PfHsp40 rescue	Yp Topo-I inh
O=S(=O)(Nc1nccs1)c1ccc(Cl)cc1	nt	i	i	nt	i	i
O=C(O)c1ccccc1NC(c1ccccc1)c1ccc2cccnc2c1O (stereo not drawn)	i	nt	i	nt	322.0	i
CCN(CC)CCCNC(=O)c1nn2c(C(F)(F)F)cc(-c3ccccc3)nc2c1Cl	i	60	i	i	i	i
Nc1nc(-c2ccccc2)c(-c2ccc([N+](=O)[O-])cc2)s1	i	i	i	i	232.6	i
COc1ccc(Cc2c(-c3ccc(F)cc3)nc3ccc(C)cn23)c(C)c1	i	nt	nt	nt	nt	nt
O=C(O)c1ccc(N/N=C/c2cccc(F)c2)cc1	nt	i	i	nt	i	i
Cc1cccc(C(=O)NC(=S)NNC(=O)c2cccs2)c1	i	i	i	nt	i	i
O=C(N[C@@H](c1ccccc1)[C@@H]1C[C@H]1C(=O)NCc1ccccn1)OCc1ccccc1	i	i	i	i	i	i
COc1ccc(C(=O)Nc2cc(Cl)ccc2C(=O)O)cc1	28.6	i	i	nt	i	i
COC(=O)c1sc(-c2ccc(C(C)(C)C)cc2)cc1NC(=O)COCC(=O)O	i	i	i	i	33	i
Cn1c(SCc2nnc(-c3ccccc3)o2)nc2ccccc21	13	i	i	nt	i	i
CNC(=O)C[C@@H]1CC[C@H]2[C@@H](COC[C@H](O)CN2C(=O)Nc2ccc(Cl)c(Cl)c2)O1	i	nt	nt	i	nt	nt
CCN(CC)c1ccc(NC(=O)c2ccc3c(c2)OCO3)cc1	i	53.6	i	i	i	i
Cc1noc(C)c1NC(=O)NCC[C@H]1CC[C@@H](NC(=O)c2ccncc2)[C@@H](CO)O1	i	nt	nt	i	nt	nt
CCN1CCN(C(=O)CN(CC)S(=O)(=O)c2ccc(Cl)cc2)CC1	nt	i	i	i	i	i
COc1ccc(-c2ccc3c(c2)[C@H]2[C@H](CCN2C(=O)Cc2cccnc2)[C@@H](CO)N3C)cc1	11	nt	nt	i	nt	nt
O=C(NCc1ccccc1)C1CCN(S(=O)(=O)c2ccc(N3CCCC3=O)cc2)CC1	i	52	i	nt	i	i
CC(C)(C)c1ccc(OCC(O)CN(CCO)CC(O)Cn2ccc3ccccc32)cc1 (stereo not drawn)	i	i	i	nt	i	i
Cc1ccc(S(=O)(=O)N(CC(=O)O)c2ccc(Cl)c(C(F)(F)F)c2)cc1	i	i	i	nt	i	i
O=C(Nc1ccc(C2=NCCN2)cc1)c1ccc(C(=O)Nc2ccc(C3=NCCN3)cc2)c([N+](=O)[O-])c1	i	i	i	nt	125	i
COc1ccccc1CNC(=O)CSc1ccc(-c2ccccn2)nn1	i	i	i	nt	313.6	i
CC(Oc1cccc(Br)c1)C(=O)Nc1cccc(S(=O)(=O)N2CCOCC2)c1 (stereo not drawn)	i	nt	i	i	i	i
O=C1/C(=C/c2ccco2)SC(=S)N1c1cccnc1	i	i	i	i	i	i
CCCCNC(c1ccccc1)c1ccncc1 (stereo not drawn)	i	i	i	i	i	i
COc1ccc(CNC(=O)C2CCC(=O)N(CC3CCCCC3)C2)cc1 (stereo not drawn)	i	i	i	i	i	i
SMILES	TcdB GH inh	VHR inh abs	BH1578 lux ind	BioA inh	PfHsp40 rescue	Yp Topo-I inh
Cc1ccc2c(CC(=O)OCC(=O)Nc3ccc(Cl)cn3)coc2c1	i	i	i	i	i	i
CCn1ccnc1CN(C)Cc1nc(-c2ccccc2)no1	i	i	i	i	i	i
Clc1ccc2[nH]c(-c3ccccc3)cc2c1	nt	i	i	i	65	i
CCOC(=O)c1sc(N)nc1-c1ccccc1	i	i	i	i	94	i
COc1ccc2c3c([nH]c2c1)C(C)=NCC3	i	i	i	i	i	i
O=C(NCc1ccccc1Cl)C1CCN(S(=O)(=O)N2CCCCCC2)CC1	nt	54	i	i	i	i
COc1ccc(OCC(=O)NNC(=S)NC(=O)C2CCCCC2)cc1	i	i	i	i	346	i
COCc1cccc(NC(=O)CCc2ccccc2)c1	i	i	i	nt	i	i
CCOC(=O)C1(Cc2cccc(Cl)c2)CCCN(C(=O)c2occc2C)C1 (stereo not drawn)	i	i	i	i	122	i

Bioassay records as filed in PubChem.
